Screening data deposited in PubChem BioAssay by The Scripps Research Institute Molecular Screening Center.
This excerpt belongs to a sample that is enriched for hits.
TbREL1 inh – TbREL1 RNA ligase inhibitors, primary screen, biochemical, FRET fluorescence; TbREL1 RNA ligation; inhibition, % at 9.66 µM; 0.49% of 89,000 active; RNA-editing ligase 1, mitochondrial (Trypanosoma brucei brucei), P86926; AID 1117264, 2014;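 active = inhibition above the mean inhibition across all screened compounds plus 3 SD, cut at about 11% in these data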;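 also: 0% = plate median of test wells and 100% = NSC42067 control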
Target sequence (P86926 whole entry, looked up): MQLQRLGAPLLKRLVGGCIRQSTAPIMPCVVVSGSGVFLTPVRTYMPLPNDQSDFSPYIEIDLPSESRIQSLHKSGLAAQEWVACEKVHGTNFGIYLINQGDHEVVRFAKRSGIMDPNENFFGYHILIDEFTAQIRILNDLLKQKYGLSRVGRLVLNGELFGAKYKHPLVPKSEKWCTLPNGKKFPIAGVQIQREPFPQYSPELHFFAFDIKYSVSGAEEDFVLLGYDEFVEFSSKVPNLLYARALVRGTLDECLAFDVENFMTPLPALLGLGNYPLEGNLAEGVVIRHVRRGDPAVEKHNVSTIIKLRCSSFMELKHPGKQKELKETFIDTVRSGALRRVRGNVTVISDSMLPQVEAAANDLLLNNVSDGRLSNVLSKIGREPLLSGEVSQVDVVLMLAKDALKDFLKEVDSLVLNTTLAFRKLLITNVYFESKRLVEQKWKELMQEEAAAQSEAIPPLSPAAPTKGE
TbREL1 conf – TbREL1 RNA ligase inhibitors, confirmation, biochemical, FRET fluorescence, triplicate; TbREL1 RNA ligation; shares compounds with TbREL1 inh; 37% of 390 active; inhibition, % at 9.66 µM; AID 1117282, 2014;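 active = mean inhibition across replicates above a set limit taken from the earlier primary screen, cut at about 11% in these data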;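 also: 0% = REL1 with substrate and DMSO and 100% = REL1 plus control inhibitor NSC42067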
* hit, by the source's call.

SMILES	TbREL1 inh	others
CCOC(=O)c1ccc(NC2c3ncccc3C(=O)N2Cc2ccc(F)cc2)cc1 (configuration not stated)	4.8
O=C(CSc1nnc(-c2ccc(Cl)cc2)n1-c1ccccc1)Nc1ccc2c(c1)OCCO2	-3.0
O=S1(=O)c2ccc(N3CCCC3)cc2Oc2ccccc2CN1Cc1cn(Cc2ccc(F)cc2)nn1	1.0
CCCCC[C@@H](C)N1C[C@@H](COCc2ccccc2)Oc2cc(N3CC[C@@H](N(C)C)C3)ccc2S1(=O)=O	14.2*	TbREL1 conf=4.3
O=C(N/N=C/c1cccnc1)c1cccc(NC(=O)c2cccc(Br)c2)c1	12.1*	TbREL1 conf=0.8
CCCC1CCC2(CC1)CCC2OC(=S)Nc1ccc(N(C)C)cc1 (configuration not stated)	-4.5
O=C(c1ccc(-c2ccccc2Cl)o1)N1CCCCCCC1	12.9*	TbREL1 conf=3.9
c1ccc(-c2csc(=Nc3cccnc3)n2CC2CCCO2)cc1 (configuration not stated)	0.3
c1ccc(-c2cnc(SCCN3CCOCC3)n2CC2CCCO2)cc1 (configuration not stated)	15.2*	TbREL1 conf=-0.9
CCC(C)[C@H](NC(=O)OC(C)(C)C)C(=O)N[C@@H](Cc1ccccc1)C(=O)OC (some centres not stated)	1.7
CCn1cc(CCC(=O)Nc2ccc(Oc3cccnc3)cc2)c2ccccc21	-7.3
O=C(N[C@H](C(=O)N1CCC[C@H]1C(=O)NC1CCCC1)C1CCCCC1)c1ccc(Cl)c(Cl)c1	3.1
COc1ccc(NC(=O)CSc2nc(C)c3c(c2C#N)CCCC3)cc1	-2.4
COc1ccc(Cl)cc1NC(=S)N1CCN(c2ncccn2)CC1	-0.7
Cc1ccc(CN2CCCCC(NC(=O)c3cccc(F)c3)C2=O)cc1 (configuration not stated)	-1.2
O=C(CCN1CCOCC1)N/N=C/c1cc(Br)cc(Br)c1O	2.5
CC1(c2nnnn2-c2ccc(F)cc2)CCCC(=O)N1CCc1c[nH]c2ccccc12 (configuration not stated)	-6.5
O=C(NN1C(=O)CSC1=S)C(=O)NN1C(=O)CSC1=S	38.0*	TbREL1 conf=19.1*
COc1ccccc1CCC(=O)OCC(=O)NC1CC1	34.5*	TbREL1 conf=4.8
Nn1c(SCC(=O)Nc2ccccc2-c2ccccc2)nnc1-c1cc(-c2ccccc2)n[nH]1	4.0
O=C(NCCCc1ccccc1)[C@H](Cc1c[nH]c2ccccc12)NC1(C(=O)NCCc2c[nH]c3ccccc23)CCC1	-7.1
Nc1cccc(-c2nc3ccc(N)cc3s2)c1	-1.2
Cc1cccc(-n2c(CNC(=O)COc3ccccc3)nnc2SCC(=O)Nc2nccs2)c1	2.9
C/C(CC(=O)Nc1ccccn1)=N\NC(=O)c1ccc2ccccc2c1	0.1
C[C@H]1[C@@H](OC(=O)NC2CCC2)CC[C@@]23CCCN2C(=O)CCC[C@@H]13	-2.3
SMILES	TbREL1 inh	others
COC(=O)[C@]12C[C@H](CC(=O)NCc3cccc4ccccc34)C(=O)N(Cc3ccco3)C1=C[C@H](COCc1ccccc1)O[C@@H]2C	-4.4
COC(=O)C1=C(C)N(Cc2ccccc2)C(=NCCCCO)N[C@H]1c1cccc(C(F)(F)F)c1	6.9
Cc1nc(=O)c(-c2ccccc2)c(C)n1-c1ccc(C(=O)O)cc1	-1.8
Clc1ccc(-c2cc(-c3nnc4sc(Cc5cccs5)nn34)[nH]n2)cc1	1.1
Oc1ccc(/C=N/N(Cc2ccccc2)c2ccccc2)c(O)c1O	-4.4
CC(C)(C)c1ccc(-c2nnc(SCC(=O)Nc3cccc4ccccc34)n2Cc2ccco2)cc1	0.1
CCCC(NCC(O)COc1ccc(-c2ccccc2)cc1)c1ccccc1 (configuration not stated)	0.7
COC(=O)C1=C(C)N(Cc2ccc(Br)cc2)C(=S)NC1c1cccc(F)c1 (configuration not stated)	0.6
S=C(Nc1ccccc1Br)OCCN1CCCC12CCC(c1ccccc1)CC2 (configuration not stated)	1.5
CN1CCc2nc(SCC(=O)Nc3ccc(OC(F)(F)F)cc3)c(C#N)c(-c3cccs3)c2C1	12.5*	TbREL1 conf=3.8
C[C@@H]1CCN(C2CC2)S(=O)(=O)c2c(cccc2N2CC[C@H](N(C)C)C2)O1	3.8
COC(=O)C1=C(C)N(Cc2ccccc2)C(=O)N[C@H]1c1cccc(F)c1	-2.5
O=C(NCc1ccccc1)[C@@H]1CCCN1C(=O)[C@@H](NS(=O)(=O)c1ccc(F)cc1F)c1ccccc1	-3.0
